Measurements taken from the supplement of paper PMC8728848.
The full list was thinned out, with the strongest signals kept by preference.

Assays:
Experiment in all cases: glycan array binding signal (z-score within array); higher = stronger binding
Conditions in all cases: glycan notation: IUPAC condensed, linker removed; mutation: E227A
Gal6S(b1-4)Glc6S = target: Gal6S(b1-4)Glc6S
In short: (§1)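 Glycan array data were curated from 3228 arrays in the Consortium for Functional Glycomics database and kept only where the protein sequence was available. Glycan names were converted to IUPAC-condensed notation, and columns mapping to the same glycan were averaged. The binding signal is a within-array Z-score, averaged across arrays of the same protein sequence at different concentrations or buffers and across linkers. Negative Z-scores can be read as non-binding.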

Gal6S(b1-4)GlcNAc = target: Gal6S(b1-4)GlcNAc
In short: as §1

Gal6S(b1-4)GlcNAc6S = target: Gal6S(b1-4)GlcNAc6S
In short: as §1

GalNAc(b1-4)GlcNAc6S = target: GalNAc(b1-4)GlcNAc6S
In short: as §1

GalNAc4S6S(b1-4)GlcNAc = target: GalNAc4S6S(b1-4)GlcNAc
In short: as §1

Glc(a1-6)Glc(a1-6)Glc = target: Glc(a1-6)Glc(a1-6)Glc
In short: as §1

[1] = target: GlcNAc(a1-4)Gal(b1-4)GlcNAc
In short: as §1

[2] = target: GlcNAc(a1-4)Gal(b1-4)GlcNAc(b1-3)Gal(b1-4)Glc
In short: as §1

[3] = target: GlcNAc(b1-2)Man(a1-3)[GlcNAc(b1-2)Man(a1-6)]Man(b1-4)GlcNAc(b1-4)GlcNAc
In short: as §1

GlcNAc(b1-3)Fuc = target: GlcNAc(b1-3)Fuc
In short: as §1

[4] = target: GlcNAc(b1-3)Gal(b1-3)GalNAc
In short: as §1

[5] = target: GlcNAc(b1-3)Gal(b1-4)GlcNAc(b1-3)Gal(b1-4)GlcNAc(b1-2)[GlcNAc(b1-3)Gal(b1-4)GlcNAc(b1-3)Gal(b1-4)GlcNAc(b1-6)]Man(a1-6)[GlcNAc(b1-3)Gal(b1-4)GlcNAc(b1-3)Gal(b1-4)GlcNAc(b1-2)Man(a1-3)]Man(b1-4)GlcNAc(b1-4)[Fuc(a1-6)]GlcNAc
In short: as §1

[6] = target: GlcNAc(b1-3)Gal(b1-4)GlcNAc(b1-6)[GlcNAc(b1-3)Gal(b1-3)]GalNAc
In short: as §1

GlcNAc(b1-3)GalNAc = target: GlcNAc(b1-3)GalNAc
In short: as §1

[7] = target: Man(a1-2)Man(a1-3)[Man(a1-2)Man(a1-6)]Man
In short: as §1

[8] = target: Man(a1-2)Man(a1-3)[Man(a1-6)]Man(a1-6)[Man(a1-2)Man(a1-3)]Man(b1-4)GlcNAc(b1-4)GlcNAc
In short: as §1

[9] = target: Man(a1-3)[Man(a1-6)]Man(a1-6)[Man(a1-3)]Man
In short: as §1

[10] = target: Neu5Ac(a2-3)Gal(b1-3)[Fuc(a1-4)]GlcNAc
In short: as §1

[11] = target: Neu5Ac(a2-3)Gal(b1-3)]Neu5Ac(a2-3)Gal(b1-4)]GlcNAc
In short: as §1

[12] = target: Neu5Ac(a2-3)Gal(b1-4)GlcNAc(b1-3)Gal(b1-4)GlcNAc(b1-3)Gal(b1-4)GlcNAc
In short: as §1

[13] = target: Neu5Ac(a2-3)Gal(b1-4)[Fuc(a1-3)]GlcNAc(b1-3)GalNAc
In short: as §1

[14] = target: Neu5Ac(a2-3)Gal(b1-4)[Fuc(a1-3)]GlcNAc(b1-6)[Neu5Ac(a2-3)Gal(b1-3)]GalNAc
In short: as §1

[15] = target: Neu5Ac(a2-6)Gal(b1-4)GlcNAc(b1-2)Man(a1-3)Man(b1-4)GlcNAc(b1-4)GlcNAc
In short: as §1

[16] = target: Neu5Ac(a2-6)Gal(b1-4)GlcNAc(b1-2)Man(a1-6)[Man(a1-3)]Man(b1-4)GlcNAc(b1-4)GlcNAc
In short: as §1

[17] = target: Neu5Ac(a2-6)Gal(b1-4)GlcNAc(b1-3)Gal(b1-4)GlcNAc(b1-6)[Gal(b1-3)]GalNAc
In short: as §1

[18] = target: Neu5Ac(a2-8)Neu5Ac(a2-8)Neu5Ac(a2-3)[Gal(b1-3)GalNAc(b1-4)]Gal(b1-4)Glc
In short: as §1

B1: Epa1-NP-mutant-E227A (Candida glabrata), Q6VBJ0 (protein)
chain: MILNPALFLNKCVCIYTTLILLLLTNGGYATSSNDISLASKDPTTFPLGCSPDITTPKKGLSMELYSYDFRKKGSYPCWDAAYLDPNYPRTGYKSHRLLAKVDGVTGNINFYYHATKGCTPQLGHLPASYNYPKPLTMTNFTMLLYGYFRPKVTGFHTFTISADDLLFVNFGAGNAFDCCRRDSSADHFGNYQAYAIWGSKTAKDELTVHLDAGVYYPIRLFYNNRAYDGALSFTFKTESNENTVSDFSEYFFSLDDTEEGCPGLISYDSSCASVKTSKIIGIDYHTETPNENLVPITKTIYHLGIPCTGTTTTPLCGSGFYDPLANKCVTINTSSTSSVTKTTSHTTSKEVSFHSSISSQKTLIPKSIPSPYGPIKSQSIPTEMETSSEISSSEYAFSDVISTPSHSPYTKKHSSLNSSSYTSTVIHSLTSYSISQGIFSTSLSEQNITSKSSTDKFSTATSMSNNITQSSIIISQFSTNNENYTTTSMHTSSDKISTETLNNSISTTTSILFSNSSTILKNNTTIISSDKDTHYHPVNPTIVCSTNKTEIICASITQPSISNSNNHWSSSVLKFNSTTVRSTLPSSAGSNETSINVPFSSSTESNTSTSSTSTSNSKMVRSTLPSSAGSNETSISVPFSSSTESNTSTSSTSTSNSKMVRSTLPSSAGSNETSINVPFSSSTESNTSTSSTSTSNSKTVRSTPFSSAGIIMTSLSQRNNKSASSYASSNSKCYNTADSCRKVHSTPSYLLTSSYTSEGVDYDCSLVSTKLKINDTNCVNNKHTTKSCLKTSVTTTIPTLEIKTARKSSSNTIGLHSYPTSSPNKSISSAPIIGYISSFKTIKTASPSYQTSDLTTITTITSLNNPGSTAVENTHESNDKSRKTSSNDISSKHSVIKETKDAVESSNKSHQTNTLKCSSIIIASSSHNSYESLGGTTLTLTLSKVYSPQNNDTLPFLEISEVNPSRTVLPESSKMMQYLTSTEERNKTARNTIATNIVSISTFHFEGEGNAIRMGYTQLLLMLIGIIVMNIGT
Q: B1 was tested. Which “glycan array binding signal (z-score)” value (Gal6S(b1-4)Glc6S) did it give?
A: The value was 6.39.

Q: And the “glycan array binding signal (z-score)” value (Gal6S(b1-4)GlcNAc)?
A: The value was 5.93.

Q: What about the “glycan array binding signal (z-score)” value (Gal6S(b1-4)GlcNAc6S) of the same binder?
A: Its value is 15.2.

Q: What about the “glycan array binding signal (z-score)” value (GalNAc(b1-4)GlcNAc6S) of the same binder?
A: Its value is -0.184.

Q: What about the “glycan array binding signal (z-score)” value (GalNAc4S6S(b1-4)GlcNAc) of the same binder?
A: The value was -0.197.

Q: And the “glycan array binding signal (z-score)” value (Glc(a1-6)Glc(a1-6)Glc)?
A: Its value is -0.201.

Q: And the “glycan array binding signal (z-score)” value [1]?
A: Its value is -0.198.

Q: What about the “glycan array binding signal (z-score)” value [2] of the same binder?
A: The value was -0.194.

Q: And the “glycan array binding signal (z-score)” value [3]?
A: The value was -0.191.

Q: And the “glycan array binding signal (z-score)” value (GlcNAc(b1-3)Fuc)?
A: The value was -0.185.

Q: What about the “glycan array binding signal (z-score)” value [4] of the same binder?
A: The value was -0.176.

Q: What about the “glycan array binding signal (z-score)” value [5] of the same binder?
A: Its value is -0.163.

Q: What about the “glycan array binding signal (z-score)” value [6] of the same binder?
A: Its value is -0.207.

Q: What about the “glycan array binding signal (z-score)” value (GlcNAc(b1-3)GalNAc) of the same binder?
A: Its value is -0.214.

Q: And the “glycan array binding signal (z-score)” value [7]?
A: The value was -0.166.

Q: And the “glycan array binding signal (z-score)” value [8]?
A: Its value is -0.198.

Q: What about the “glycan array binding signal (z-score)” value [9] of the same binder?
A: The value was -0.196.

Q: What about the “glycan array binding signal (z-score)” value [10] of the same binder?
A: Its value is -0.197.

Q: And the “glycan array binding signal (z-score)” value [11]?
A: The value was -0.213.

Q: What about the “glycan array binding signal (z-score)” value [12] of the same binder?
A: The value was -0.202.

Q: And the “glycan array binding signal (z-score)” value [13]?
A: The value was -0.12.

Q: And the “glycan array binding signal (z-score)” value [14]?
A: Its value is -0.16.

Q: What about the “glycan array binding signal (z-score)” value [15] of the same binder?
A: The value was -0.2.

Q: And the “glycan array binding signal (z-score)” value [16]?
A: The value was -0.2.

Q: And the “glycan array binding signal (z-score)” value [17]?
A: The value was 0.553.

Q: And the “glycan array binding signal (z-score)” value [18]?
A: The value was -0.194.
